Experimental data: ChEMBL document CHEMBL1157539, “Thousands of chemical starting points for antimalarial lead identification” (Nature, 2010)

Assays:
Type in all cases: functional
Plasmodium falciparum [1] = test: GSK_TCMDC: Inhibition of Plasmodium falciparum 3D7 in whole red blood cells, using parasite LDH activity as an index of growth. Test compounds present at 2uM
Plasmodium falciparum [2] = test: GSK_TCMDC: Inhibition of Plasmodium falciparum Dd2 in whole red blood cells, using parasite LDH activity as an index of growth. Test compounds present at 2uM
HepG2 = test: GSK_TCMDC: Percent inhibition of human HepG2 cell line. Test compounds present at 10uM.

CN1CCN(c2ccc(Nc3nc(N)c4ccn(C5CCC5)c4n3)cc2)CC1.O=C(O)C(F)(F)F
Inhibition (Plasmodium falciparum [1]): 93%
Inhibition (Plasmodium falciparum [2]): 47%
Inhibition (HepG2): 0%

CN1CCCc2cc(NC(=O)C=Cc3ccc(-c4ccc(F)cc4F)o3)ccc2C1.O=C(O)C(F)(F)F
Inhibition (Plasmodium falciparum [1]): 90%
Inhibition (Plasmodium falciparum [2]): 27%
Inhibition (HepG2): 5%

Cc1cc(C)n(-c2nc(Nc3cccc(C(F)(F)F)c3)nc(-n3nc(C)cc3C)n2)n1
Inhibition (Plasmodium falciparum [1]): 99%
Inhibition (Plasmodium falciparum [2]): 88%
Inhibition (HepG2): 0%

c1ccc2c(CNc3ccnc(NCc4cccc5ccccc45)n3)cccc2c1
Inhibition (Plasmodium falciparum [1]): 99%
Inhibition (Plasmodium falciparum [2]): 71%
Inhibition (HepG2): 51%

Clc1ccccc1C=NN=c1cc[nH]c2ccccc12
Inhibition (Plasmodium falciparum [1]): 100%
Inhibition (Plasmodium falciparum [2]): 50%
Inhibition (HepG2): 25%

CN1CCN(CCCN(Cc2csc(-c3ccc(CNCc4ccccc4)cc3)n2)C(=O)Nc2ccc3ccccc3c2)CC1.O=C(O)C(F)(F)F
Inhibition (Plasmodium falciparum [1]): 94%
Inhibition (Plasmodium falciparum [2]): 63%
Inhibition (HepG2): 12%

O=C(NCCN1CCCC1)N1CCCN(c2ncnc3cc(-c4ccc(Cl)cc4)sc23)CC1.O=C(O)C(F)(F)F
Inhibition (Plasmodium falciparum [1]): 96%
Inhibition (Plasmodium falciparum [2]): 32%
Inhibition (HepG2): 13%

COc1ccc(C2C(C(=O)OC3CCCC3)=C(C)NC3=C2C(=O)CCC3)cc1Br (configuration not stated)
Inhibition (Plasmodium falciparum [1]): 94%
Inhibition (Plasmodium falciparum [2]): 77%
Inhibition (HepG2): 0%

CN(C)c1ccc2c(c1)Sc1cc(N(C)C)ccc1N2C(=O)CCCC(=O)[O-].[Na+]
Inhibition (Plasmodium falciparum [1]): 96%
Inhibition (Plasmodium falciparum [2]): 81%
Inhibition (HepG2): 0%

CNc1nc(Nc2ccccc2C)nc2ccccc12.Cl
Inhibition (Plasmodium falciparum [1]): 100%
Inhibition (Plasmodium falciparum [2]): 81%
Inhibition (HepG2): 17%

O=C(NC1CCC(N2CCC(c3nc4ccccc4s3)CC2)CC1)c1cc2ccccc2[nH]1 (configuration not stated)
Inhibition (Plasmodium falciparum [1]): 94%
Inhibition (Plasmodium falciparum [2]): 37%
Inhibition (HepG2): 23%

O=C(NC1CCCCC1)N(Cc1cccc(-c2ccc(CNCc3ccc4c(c3)OCO4)cc2)c1)C1CCN(Cc2ccccc2)CC1.O=C(O)C(F)(F)F
Inhibition (Plasmodium falciparum [1]): 92%
Inhibition (Plasmodium falciparum [2]): 59%
Inhibition (HepG2): 13%

CS(=O)(=O)Cc1ccc(Nc2nccc(-c3c(-c4cccc(NC(=O)C5CCCCC5)c4)nn4ncccc34)n2)cc1
Inhibition (Plasmodium falciparum [1]): 98%
Inhibition (Plasmodium falciparum [2]): 99%
Inhibition (HepG2): 31%

Cc1cccc(Nc2nccc(NCC(O)c3cccc(C(F)(F)F)c3)n2)c1 (configuration not stated)
Inhibition (Plasmodium falciparum [1]): 100%
Inhibition (Plasmodium falciparum [2]): 94%
Inhibition (HepG2): 25%

CN1CCCN(Cc2ccc(-c3ccc(NC(=O)c4cccc(C#N)c4)cc3)cc2)CC1.O=C(O)C(F)(F)F
Inhibition (Plasmodium falciparum [1]): 97%
Inhibition (Plasmodium falciparum [2]): 67%
Inhibition (HepG2): 46%

CN(C)CCOc1ccc(-n2c(-c3nonc3N)nc3cncc(-c4ccc(F)cc4)c32)cc1
Inhibition (Plasmodium falciparum [1]): 97%
Inhibition (Plasmodium falciparum [2]): 7%
Inhibition (HepG2): 10%

COc1cc(NC(=O)CCCCCCCCN2CCN(C)CC2)c2ncccc2c1
Inhibition (Plasmodium falciparum [1]): 82%
Inhibition (Plasmodium falciparum [2]): 36%
Inhibition (HepG2): 8%

CC(=O)Nc1ccc(S(=O)(=O)Nc2ccc(Nc3nc(C)cc(N(C)C)n3)cc2)cc1
Inhibition (Plasmodium falciparum [1]): 100%
Inhibition (Plasmodium falciparum [2]): 22%
Inhibition (HepG2): 0%

CN(C)Cc1c(O)ccc2[nH]c(-c3cccc(F)c3)nc12
Inhibition (Plasmodium falciparum [1]): 99%
Inhibition (Plasmodium falciparum [2]): 71%
Inhibition (HepG2): 9%

Cc1cccc2nc(-c3cccc(-c4cccc(CNCc5ccccc5)c4)c3)[nH]c12.O=C(O)C(F)(F)F
Inhibition (Plasmodium falciparum [1]): 100%
Inhibition (Plasmodium falciparum [2]): 56%
Inhibition (HepG2): 3%

N=C(N)NCCN(Cc1ccccc1)c1ccccc1
Inhibition (Plasmodium falciparum [1]): 100%
Inhibition (Plasmodium falciparum [2]): 98%
Inhibition (HepG2): 8%

COc1cc(C)nc2ccc(NC(=O)COCC(=O)Nc3ccc4nc(C)cc(OC)c4c3)cc12
Inhibition (Plasmodium falciparum [1]): 100%
Inhibition (Plasmodium falciparum [2]): 41%
Inhibition (HepG2): 67%

O=C(Nc1ccccc1)Nc1ccc(-c2cccc(-c3nc4cc(C(F)(F)F)ccc4[nH]3)c2)cc1
Inhibition (Plasmodium falciparum [1]): 100%
Inhibition (Plasmodium falciparum [2]): 73%
Inhibition (HepG2): 59%

N#Cc1ccc2c(c1)CN(C1CCC(NC(=O)c3cc(-c4ccc(Cl)cc4)cs3)CC1)CCC2 (configuration not stated)
Inhibition (Plasmodium falciparum [1]): 100%
Inhibition (Plasmodium falciparum [2]): 99%
Inhibition (HepG2): 36%

O=c1cc(NCCC2CC=CCN2Cc2ccc(Cl)c(Cl)c2)[nH]c2ccccc12 (configuration not stated)
Inhibition (Plasmodium falciparum [1]): 94%
Inhibition (Plasmodium falciparum [2]): 77%
Inhibition (HepG2): 7%

Cc1ccc2[nH]c([N-]C#N)nc2c1.[Na+]
Inhibition (Plasmodium falciparum [1]): 96%
Inhibition (Plasmodium falciparum [2]): 0%
Inhibition (HepG2): 7%

Cc1nc(-c2cccc(Nc3nccc(NCC(O)c4ccccc4C(F)(F)F)n3)c2)cs1 (configuration not stated)
Inhibition (Plasmodium falciparum [1]): 97%
Inhibition (Plasmodium falciparum [2]): 50%
Inhibition (HepG2): 48%

O=C(NCCCc1ccccc1)c1csc(C2CCCN(C(=O)c3ccc(O)c(-c4ccccc4)c3)C2)n1 (configuration not stated)
Inhibition (Plasmodium falciparum [1]): 97%
Inhibition (Plasmodium falciparum [2]): 97%
Inhibition (HepG2): 5%

Cc1cccc2nc(-c3cccc(-c4ccc(NC(=O)c5ccncc5)cc4)c3)[nH]c12
Inhibition (Plasmodium falciparum [1]): 98%
Inhibition (Plasmodium falciparum [2]): 74%
Inhibition (HepG2): 34%
